We go through 45 sequences from the supplement of paper PMC3545927.

The list shows a part of the results. The hit rate among all sequences tested is not known here.

In the assay the target is furin, P09958. Put plainly: furin cleavage Z-score vs untreated control; higher = more cleavage, active = 3.5 or more, inactive = 1 or less, 8 variable residues between constant flanks. An outline of the steps: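 Furin cleavage was scored on 8-mer peptides joined to a cDNA oligonucleotide and bound to magnetic beads at the N-terminus. Digestion with purified furin (1:10 enzyme:substrate, 0.01 ml, 50 mM HEPES pH 7.5, CaCl2, NaCl) lasted 7.5, 15 or 30 min. Freed DNA was tagged with adapters by PCR, sequenced and counted; the cleavage Z-score is the lowess-adjusted log count versus furin-free reactions, scaled by median absolute deviation.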
furin, P09958, sequence (P09958 whole entry): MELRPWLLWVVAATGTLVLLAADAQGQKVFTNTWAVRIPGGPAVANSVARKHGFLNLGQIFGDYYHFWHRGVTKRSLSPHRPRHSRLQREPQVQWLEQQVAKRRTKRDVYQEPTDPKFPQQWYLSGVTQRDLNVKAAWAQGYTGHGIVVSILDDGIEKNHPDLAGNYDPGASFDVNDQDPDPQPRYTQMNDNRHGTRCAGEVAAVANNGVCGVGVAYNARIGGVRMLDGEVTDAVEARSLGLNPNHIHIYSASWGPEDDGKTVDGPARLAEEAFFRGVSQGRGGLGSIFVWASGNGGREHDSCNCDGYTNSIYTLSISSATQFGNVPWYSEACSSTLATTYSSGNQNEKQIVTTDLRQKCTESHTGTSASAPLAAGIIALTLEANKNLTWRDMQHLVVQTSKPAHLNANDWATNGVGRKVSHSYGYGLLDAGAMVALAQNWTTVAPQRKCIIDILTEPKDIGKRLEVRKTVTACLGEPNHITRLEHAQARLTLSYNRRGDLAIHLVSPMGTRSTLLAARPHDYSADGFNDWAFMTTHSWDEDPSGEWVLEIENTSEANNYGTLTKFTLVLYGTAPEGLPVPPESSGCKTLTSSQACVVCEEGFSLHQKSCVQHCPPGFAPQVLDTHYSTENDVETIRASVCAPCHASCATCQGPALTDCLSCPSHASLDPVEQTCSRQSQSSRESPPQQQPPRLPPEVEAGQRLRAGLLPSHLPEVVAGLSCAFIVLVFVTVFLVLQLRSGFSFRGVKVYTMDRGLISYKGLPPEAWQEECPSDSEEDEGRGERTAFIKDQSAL

B1: HC24 (peptide)
chain: CAMEECLQHLAGNASASA
As to B1, the “furin cleavage Z-score” value (7.5 min) was 0.426 (inactive), the “furin cleavage Z-score” value (15 min) is 0.849 (inactive) and the “furin cleavage Z-score” value (30 min) came out at 1.01.

B2: HC25 (peptide)
chain: CAMEECIQHLAGNASASA
For B2, the “furin cleavage Z-score” value is 2.89 (7.5 min), 0.509 (inactive) (15 min) and 1.63 (30 min).

B3: FS-2345 (peptide)
chain: CARKKRTTSAAGNASASA
As to B3, the “furin cleavage Z-score” value was 8.37 (active) (7.5 min), 8.69 (active) (15 min) and 6.28 (active) (30 min).

B4: FS-2872 (peptide)
chain: CAMKKRDLSAAGNASASA
Take B4: the “furin cleavage Z-score” value was 4.25 (active) (7.5 min), 5.63 (active) (15 min) and 4.84 (active) (30 min).

B5: FS-2342 (peptide)
chain: CARKKRIVTGAGNASASA
Consider B5, for which the “furin cleavage Z-score” value (7.5 min) was 4.57 (active), the “furin cleavage Z-score” value (15 min) is 4.97 (active) and the “furin cleavage Z-score” value (30 min) is 5.79 (active).

B6: HC1261 (peptide)
chain: CASSASQLSAAGNASASA
With B6, the “furin cleavage Z-score” value (7.5 min) was 0.811 (inactive), the “furin cleavage Z-score” value (15 min) is -0.271 (inactive) and the “furin cleavage Z-score” value (30 min) was -1.07 (inactive).

B7: FU2 (peptide)
chain: CARKKRSTSAAGNASASA
Consider B7, for which the “furin cleavage Z-score” value is, setting by setting: (7.5 min) 12.7 (active); (15 min) 14.1 (active); (30 min) 8.12 (active).

B8: FS-1725 (peptide)
chain: CARKGKSSSAAGNASASA
B8: the “furin cleavage Z-score” value reads like this: (7.5 min) -1.17 (inactive); (15 min) -1.17 (inactive); (30 min) -0.784 (inactive).

B9: FS-2192 (peptide)
chain: CARTYRWLSAAGNASASA
As for B9, the “furin cleavage Z-score” value was -0.657 (inactive) (7.5 min), 1.48 (15 min) and 0.201 (inactive) (30 min).

B10: FS-2344 (peptide)
chain: CARKKRPGGGAGNASASA
For the sequence B10, the “furin cleavage Z-score” value by setting is: (7.5 min) 0.0138 (inactive); (15 min) 0.394 (inactive); (30 min) -0.0781 (inactive).

B11: HC1005 (peptide)
chain: CASGKPAIIPAGNASASA
Consider B11, for which the “furin cleavage Z-score” value is, setting by setting: (7.5 min) -1.38 (inactive); (15 min) -0.473 (inactive); (30 min) 0.121 (inactive).

B12: HC1900 (peptide)
chain: CATTPCSCSWAGNASASA
In the case of B12, the “furin cleavage Z-score” value by setting is: (7.5 min) -1.59 (inactive); (15 min) -2.52 (inactive); (30 min) -0.421 (inactive).

B13: HC1907 (peptide)
chain: CATTPCSGFWAGNASASA
B13: the “furin cleavage Z-score” value is -1.56 (inactive) (7.5 min), -0.535 (inactive) (15 min) and -0.967 (inactive) (30 min).

B14: FS-2147 (peptide)
chain: CARHTRSIFWAGNASASA
B14: the “furin cleavage Z-score” value was 4.67 (active) (7.5 min), 4.45 (active) (15 min) and 7.05 (active) (30 min).

B15: HC357 (peptide)
chain: CAGHTVSGFVAGNASASA
On to B15, for which the “furin cleavage Z-score” value by setting is: (7.5 min) 1.57; (15 min) -0.476 (inactive); (30 min) -0.897 (inactive).

B16: FS-1897 (peptide)
chain: CARHTRSYDYAGNASASA
Regarding B16, the “furin cleavage Z-score” value reads like this: (7.5 min) 1.79; (15 min) 2.03; (30 min) 4.9 (active).

B17: FS-2805 (peptide)
chain: CARSIRDAEDAGNASASA
As to B17, the “furin cleavage Z-score” value runs as follows: (7.5 min) 0.647 (inactive); (15 min) 0.756 (inactive); (30 min) 1.52.

B18: FS-2681 (peptide)
chain: CARHTRSAEDAGNASASA
For the sequence B18, the “furin cleavage Z-score” value is 11.3 (active) (7.5 min), 11.4 (active) (15 min) and 9.18 (active) (30 min).

B19: FS-2417 (peptide)
chain: CARGRRKDDYAGNASASA
Consider B19, for which the “furin cleavage Z-score” value is 0.188 (inactive) (7.5 min), -0.41 (inactive) (15 min) and 0.301 (inactive) (30 min).

B20: FS-2931 (peptide)
chain: CARGDRFSEDAGNASASA
For B20, the “furin cleavage Z-score” value was -1.45 (inactive) (7.5 min), -0.738 (inactive) (15 min) and -1.76 (inactive) (30 min).

B21: FS-3014 (peptide)
chain: CARNTRSDEDAGNASASA
Regarding B21, the “furin cleavage Z-score” value was -1.02 (inactive) (7.5 min), -0.114 (inactive) (15 min) and -1.53 (inactive) (30 min).

B22: HC1571 (peptide)
chain: CARHTPVNSWAGNASASA
In the case of B22, the “furin cleavage Z-score” value was 1.44 (7.5 min), 0.608 (inactive) (15 min) and 0.598 (inactive) (30 min).

B23: FS-2950 (peptide)
chain: CARIIRSSEDAGNASASA
For B23, the “furin cleavage Z-score” value by setting is: (7.5 min) 3.85 (active); (15 min) 3.61 (active); (30 min) 5.54 (active).

B24: HC1853 (peptide)
chain: CATRPCSGSWAGNASASA
For the sequence B24, the “furin cleavage Z-score” value is, setting by setting: (7.5 min) -0.899 (inactive); (15 min) -0.615 (inactive); (30 min) -0.153 (inactive).

B25: HC945 (peptide)
chain: CADAHFLSQTAGNASASA
B25: the “furin cleavage Z-score” value by setting is: (7.5 min) 0.613 (inactive); (15 min) 1.42; (30 min) 0.711 (inactive).

B26: HC1881 (peptide)
chain: CATTNCSGSWAGNASASA
In the case of B26, the “furin cleavage Z-score” value runs as follows: (7.5 min) -0.528 (inactive); (15 min) -0.292 (inactive); (30 min) 0.376 (inactive).

B27: HC2132 (peptide)
chain: CAEEVVCCSMAGNASASA
On to B27, for which the “furin cleavage Z-score” value runs as follows: (7.5 min) 0.374 (inactive); (15 min) 0.297 (inactive); (30 min) -0.621 (inactive).

B28: HC1651 (peptide)
chain: CAYHSVSHARAGNASASA
Turning to B28, the “furin cleavage Z-score” value reads like this: (7.5 min) -1.35 (inactive); (15 min) -2.06 (inactive); (30 min) 0.0597 (inactive).

B29: HC1772 (peptide)
chain: CAMEECSQHEAGNASASA
As to B29, the “furin cleavage Z-score” value is, setting by setting: (7.5 min) 1.5; (15 min) -1.3 (inactive); (30 min) 0.318 (inactive).

B30: HC335 (peptide)
chain: CAAGAHWGVLAGNASASA
Regarding B30, the “furin cleavage Z-score” value is -0.197 (inactive) (7.5 min), -0.687 (inactive) (15 min) and 0.539 (inactive) (30 min).

B31: HC2286 (peptide)
chain: CADMEVVTSTAGNASASA
In the case of B31, the “furin cleavage Z-score” value reads like this: (7.5 min) 0.448 (inactive); (15 min) -0.986 (inactive); (30 min) 0.706 (inactive).

B32: HC1932 (peptide)
chain: CATTPCSGSEAGNASASA
B32: the “furin cleavage Z-score” value is -1.03 (inactive) (7.5 min), -0.656 (inactive) (15 min) and -0.208 (inactive) (30 min).

B33: FS-1624 (peptide)
chain: CACNHRNRRRAGNASASA
With B33, the “furin cleavage Z-score” value is, setting by setting: (7.5 min) 5.53 (active); (15 min) 5.63 (active); (30 min) 6.25 (active).

B34: FS-1131 (peptide)
chain: CAKKSRLRRRAGNASASA
Take B34: the “furin cleavage Z-score” value by setting is: (7.5 min) 0.949 (inactive); (15 min) 0.557 (inactive); (30 min) 0.0179 (inactive).

B35: FS-1040 (peptide)
chain: CAPAHRHRRRAGNASASA
As to B35, the “furin cleavage Z-score” value by setting is: (7.5 min) 8.92 (active); (15 min) 11.7 (active); (30 min) 8.95 (active).

B36: FS-1124 (peptide)
chain: CAFGRRLRRRAGNASASA
Consider B36, for which the “furin cleavage Z-score” value (7.5 min) was 3.43, the “furin cleavage Z-score” value (15 min) is 6.37 (active) and the “furin cleavage Z-score” value (30 min) is 4.4 (active).

B37: FS-106 (peptide)
chain: CAVRKRLRRRAGNASASA
Regarding B37, the “furin cleavage Z-score” value is 5.39 (active) (7.5 min), 6.32 (active) (15 min) and 5.13 (active) (30 min).

B38: HC2580 (peptide)
chain: CASTPCSAHCAGNASASA
With B38, the “furin cleavage Z-score” value was 0.205 (inactive) (7.5 min), 1.68 (15 min) and 0.424 (inactive) (30 min).

B39: HC1664 (peptide)
chain: CAIEECSQHLAGNASASA
For B39, the “furin cleavage Z-score” value (7.5 min) was 0.463 (inactive), the “furin cleavage Z-score” value (15 min) is 0.93 (inactive) and the “furin cleavage Z-score” value (30 min) is 0.504 (inactive).

B40: HC2208 (peptide)
chain: CAEVVTSWWVAGNASASA
With B40, the “furin cleavage Z-score” value is -0.678 (inactive) (7.5 min), 0.21 (inactive) (15 min) and -0.507 (inactive) (30 min).

B41: FS-49 (peptide)
chain: CALCGRYKRWAGNASASA
Turning to B41, the “furin cleavage Z-score” value is 9.62 (active) (7.5 min), 12 (active) (15 min) and 10.7 (active) (30 min).

B42: HC367 (peptide)
chain: CALINTNGSWAGNASASA
As to B42, the “furin cleavage Z-score” value runs as follows: (7.5 min) 1.08; (15 min) -2.18 (inactive); (30 min) 0.0661 (inactive).

B43: FS-1634 (peptide)
chain: CAKIARHYRWAGNASASA
In the case of B43, the “furin cleavage Z-score” value runs as follows: (7.5 min) 0.349 (inactive); (15 min) 0.374 (inactive); (30 min) 2.69.

B44: FS-270 (peptide)
chain: CALIDRFKRWAGNASASA
B44: the “furin cleavage Z-score” value is, setting by setting: (7.5 min) 8.5 (active); (15 min) 9.49 (active); (30 min) 10.6 (active).

B45: FS-370 (peptide)
chain: CAQHYRKKRWAGNASASA
Consider B45, for which the “furin cleavage Z-score” value reads like this: (7.5 min) 7.9 (active); (15 min) 8.78 (active); (30 min) 9.04 (active).
